# From PubChem
# Compounds with a hit are over-represented: about 32% of the library has one in this group of screens.
# CYP2C9 inh – blocks human cytochrome P450 2C9; CYP2C9 Supersomes, luciferin-H conversion, luminescence; inhibition, % at 5 µM; 96,000 compounds, 20% hits;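 active = blocking of liver enzyme CYP2C9 beyond about 50% at 5 µM, limit read from the data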
# CYP2C19 act – activators of human cytochrome P450 2C19. 96,000 tested, under 10 active. P33261. activation factor at 5 µM. recombinant CYP2C19, luciferin-H EGE luminescence; stronger effect = higher value; 0 = fully inhibited enzyme, 1 = untreated enzyme;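 active = activation factor of at least 2 at 5 µM in the primary screen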;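 also: 0 = wells with 2.5 mM tranylcypromine and 1 = vehicle-only wells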
# Target sequence (P33261 whole entry, looked up): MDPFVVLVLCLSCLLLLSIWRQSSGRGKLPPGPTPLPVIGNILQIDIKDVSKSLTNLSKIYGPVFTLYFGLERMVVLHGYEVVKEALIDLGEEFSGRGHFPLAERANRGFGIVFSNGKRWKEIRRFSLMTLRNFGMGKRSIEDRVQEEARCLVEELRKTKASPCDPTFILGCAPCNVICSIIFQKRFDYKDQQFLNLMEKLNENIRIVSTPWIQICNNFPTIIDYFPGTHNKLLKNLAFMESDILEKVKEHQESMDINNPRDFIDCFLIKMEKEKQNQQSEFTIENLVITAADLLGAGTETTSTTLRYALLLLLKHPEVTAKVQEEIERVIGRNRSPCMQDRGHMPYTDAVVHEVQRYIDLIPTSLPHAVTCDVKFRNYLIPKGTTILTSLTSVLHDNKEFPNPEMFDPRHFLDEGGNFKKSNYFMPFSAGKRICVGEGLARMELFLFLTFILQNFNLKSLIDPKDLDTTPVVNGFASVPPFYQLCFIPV
# CYP2C9 activ – CYP2C9 (human) activation. recombinant CYP2C9, luciferin-H conversion, luminescence; stronger effect = higher value; factor 1 = untreated enzyme, 0 = blocked. AID 1024. 96,000 compounds, 1.4% hits. activation factor at 5 µM;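 active = activation factor of 2 or more for CYP2C9 at a 5 µM dose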;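 also: 0 = sulfaphenazole-blocked wells and 1 = vehicle-only wells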
# CYP2C19 inh – human CYP2C19 inhibition; CYP2C19 Supersomes, luciferin-H EGE luminescence, 30 min; inhibition, % at 5 µM; 96,000 compounds, 21% hits;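 active = CYP2C19 inhibition above a set limit at 5 µM in the primary screen, cut at about 50% in these data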;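 also: plate controls were negative control wells for no effect and 2.5 mM tranylcypromine positive control for full effect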
# PostGolgi yeast – growth inhibition of a yeast mutant, post-Golgi transport screen; post-Golgi transport phenotypic cell assay; inhibition, % at 10 µM; 98,000 compounds, 0.9% hits; AID 739;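 also: yeast cells grown in 1536-well plates; yeast grown about 18 h at 30C before absorbance read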
# PostGolgi ctrl – inhibits growth of the yeast control strain | efflux-deficient yeast background strain, growth absorbance A615, 16 h | inhibition, % at 10 µM | 98,000 compounds, 5% hits
# The depositor's hits bear a star. Rule as the data show it, unless noted: active = inhibition above about 30%; inactive = the rest.
SMILES,CYP2C9 inh,CYP2C19 act,CYP2C9 activ,CYP2C19 inh,PostGolgi yeast,PostGolgi ctrl
CC1CCN(c2ccc(C(=O)NCc3cccs3)cn2)CC1,26,1,0.7,5,-8,9
CCCCC(c1nnnn1C1CCCC1)N1CCN(C2CCCC2)CC1 (stereo not given),33,0.5,0.7,46,-1,-1
COCCn1c(-c2ccccc2)cnc1N,1,1,1,-3,-6,8
Cc1nc(SCC(=O)c2ccc(F)cc2)n[nH]1,71*,0.4,0.3,58*,-2,-2
O=c1cc(Cl)c(-c2ccccc2)n[nH]1,-14,1.2,1.1,-16,0,4
O=C(c1nnc(-c2ccncc2)o1)c1ccccc1Cl,38,0.2,0.6,84*,-2,-3
Cc1ccc(S(=O)(=O)c2c(N)n(/N=C/c3ccco3)c3nc4ccccc4nc23)cc1,84*,0.3,0.2,68*,9,41*
Cc1ccc(NC(=O)N2CCCC2C(=O)NCCc2ccccc2)cc1 (stereo not given),14,0.7,0.9,26,9,1
CCOc1ccccc1C(=O)N1CCN=C1SCc1cccnc1,38,0.4,0.6,64*,-4,1
O=C1C2C3c4ccccc4C(c4ccccc43)[C@@H]2c2nc3ccccc3n21 (stereo not given in full),15,0.9,0.8,5,1,11
COc1ccc(C(=O)N2CCN(S(=O)(=O)c3cc(Cl)ccc3OC)CC2)cc1,-17,0.3,1.2,67*,-3,3
Cc1cc(C)c2ccc(N)nc2c1O,-18,1,1.2,-5,8,2
O=C(NC1CCCCC1)C1CCN(S(=O)(=O)N2CCCCCC2)CC1,9,1,0.9,0,-4,17
CCCCCC(=O)N1CCCC(c2nc(-c3ccc(OC)cc3)no2)C1 (stereo not given),67*,0.4,0.3,64*,3,29
COc1cc(C2Nc3ccc4ncccc4c3C3=C2C(=O)CC(C)(C)C3)cc(OC)c1O (stereo not given),76*,0.4,0.2,63*,8,-3
Cc1ccc(SC(C)C(=O)Nc2ccc(S(=O)(=O)N3CCOCC3)cc2)cc1 (stereo not given),60*,0.6,0.4,37,-9,3
CCc1nnc(NC(=O)CSc2nnc(-c3ccccc3OC)n2-c2ccc(C)cc2)s1,72*,0.2,0.3,77*,2,-1
CCOC(=O)c1c(NC(=O)CN2CCCCC2)sc2c1CCN(C(=O)OCC)C2,47,0.3,0.5,65*,13,13
CN(C)CCN1C(=O)C(=O)/C(=C(/O)c2ccc(F)cc2)C1c1ccccc1F (stereo not given),1,1,1,-5,1,4
Cc1cc2n(n1)C(c1sccc1C)Nc1c(C)cccc1-2 (stereo not given),29,0.6,0.7,43,-3,-4
CCOc1cc(C)cc2oc(=O)cc(-c3ccccc3)c12,55*,0.8,0.5,19,21,32*
O=C1CCc2cc(S(=O)(=O)N3CCC(C(=O)NCc4ccccn4)CC3)ccc2N1,14,1,0.9,-2,12,-7
CCC(Sc1nc2ccccc2s1)C(=O)Nc1nnc(C)s1 (stereo not given),67*,0.7,0.3,27,3,-3
CCOC(=O)c1c(P(=O)(N2CCOCC2)N2CCOCC2)noc1N,3,0.9,1,11,-4,6
CCc1ccc2oc(=O)cc(CN3CCC(C)CC3)c2c1,26,0.7,0.7,25,-7,7
SMILES,CYP2C9 inh,CYP2C19 act,CYP2C9 activ,CYP2C19 inh,PostGolgi yeast,PostGolgi ctrl
CCN1CCN(C(=O)C2=C(C(=O)O)CCCC2)CC1,13,0.9,0.9,7,1,3
Cc1sc(C(=O)NCc2cccnc2)c2nc(C)n(CC(=O)NCc3cccnc3)c(=O)c12,97*,0.4,0,59*,3,8
COc1cc(OC)c(-c2nn3c(C4CCCCC4)nnc3s2)cc1OC,85*,0.2,0.1,84*,2,15
COc1ccccc1N1CCN(C(=O)C2CCC(Cn3c(=S)[nH]c4ccccc4c3=O)CC2)CC1 (stereo not given),1,1,1,-2,5,11
CCOC(=O)c1ccc(N2C(=O)c3n[nH]c(C)c3C2c2cccnc2)cc1 (stereo not given),68*,0.7,0.3,30,0,7
c1ccc(CNc2ccc3c(c2)ncn3C2CCCCC2)nc1,13,0.9,0.9,8,8,13
CC1CCc2nc(NC(=O)CSc3nc4ccccc4o3)sc2C1 (stereo not given),43,0.8,0.6,22,0,-2
O=C(NCCc1c[nH]c2ccccc12)C(F)(F)C(F)F,27,0.3,0.7,72*,-7,14
